From PubChem BioAssay (EPA / NIEHS)
Results filed as inconclusive are left out. Calls of active or inactive are those of the source. How the source made its calls, unless noted: active means hit-call score of the fitted dose curve at least 0.9, where 1 is the maximum; inactive means score below 0.9.

Assays:
[1] = target: human RAR-related Orphan Receptor gamma (RORg), RORC (gene 6097) (UniProt P51449); experiment: ATG_RORg_TRANS: Attagene TRANS-FACTORIAL HepG2 Assay for human RAR-related Orphan Receptor gamma (RORg) (AID 2283011; active means hit-call score of the fitted dose curve at least 0.9, where 1 is the maximum)
Chain of human RAR-related Orphan Receptor gamma (RORg), RORC (gene 6097) (P51449 whole entry, looked up, the tested form may be a part): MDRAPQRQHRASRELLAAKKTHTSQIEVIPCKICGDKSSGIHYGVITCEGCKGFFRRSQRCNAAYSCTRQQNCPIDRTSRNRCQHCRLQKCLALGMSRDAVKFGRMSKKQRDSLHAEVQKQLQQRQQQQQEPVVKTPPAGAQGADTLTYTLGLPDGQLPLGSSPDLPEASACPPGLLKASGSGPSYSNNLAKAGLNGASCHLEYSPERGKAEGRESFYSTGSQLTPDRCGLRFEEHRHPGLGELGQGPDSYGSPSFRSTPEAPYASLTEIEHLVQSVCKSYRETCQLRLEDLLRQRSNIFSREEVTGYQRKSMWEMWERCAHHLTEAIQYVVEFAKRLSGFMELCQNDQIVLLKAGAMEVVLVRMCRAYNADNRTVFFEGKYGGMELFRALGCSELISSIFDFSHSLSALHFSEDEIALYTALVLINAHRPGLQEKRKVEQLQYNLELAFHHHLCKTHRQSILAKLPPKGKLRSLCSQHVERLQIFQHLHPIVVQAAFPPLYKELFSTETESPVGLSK
Summary of the method: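 Chimeric RORg-Gal4 transactivation in transfected HepG2; 24 h exposure; RT-PCR/capillary electrophoresis readout of reporter mRNA, DMSO baseline.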

[2] = read-out: E-selectin (Homo sapiens) (UniProt P16581); experiment: BSK_3C_Eselectin: BioMAP Diversity Plus: 3C Assay for Eselectin Biomarker Activity (AID 2283015); conditions: primary human endothelial cells (HUVEC); actives raise or lower the signal
Summary of the method: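 Endpoint derived by bidirectional fitting against DMSO vehicle; signal is ELISA-detected E-selectin from primary HUVEC at 24 h post-dosing, with parallel SRB staining (0.1% SRB, 560 nm) flagging cytotoxicity.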

[3] = read-out: Monocyte Chemoattractant Protein-1 (MCP1), CCL2 (gene 6347); experiment: BSK_3C_MCP1: BioMAP Diversity Plus: 3C Assay for Monocyte Chemoattractant Protein-1 (MCP1) Biomarker Activity (AID 2283017); conditions: primary human endothelial cells (HUVEC); actives raise or lower the signal
Summary of the method: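 Using human vascular primary endothelium, researchers measured MCP-1 by ELISA 24 h after treatment, with DMSO serving as negative control for bidirectional fitting.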

[4] = read-out: Monocyte Chemoattractant Protein-1 (MCP1), CCL2 (gene 6347); experiment: BSK_4H_MCP1: BioMAP Diversity Plus: 4H Assay for Monocyte Chemoattractant Protein-1 (MCP1) Biomarker Activity (AID 2283018); conditions: primary human endothelial cells (HUVEC); actives raise or lower the signal
Summary of the method: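 Endothelial cells from umbilical vein were treated with test chemical, then after 24 h MCP-1 levels were quantified by ELISA; endpoint values came from bidirectional fitting with DMSO as baseline of activity.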

[5] = read-out: Interleukin-8 (IL8), CXCL8 (gene 3576); experiment: BSK_3C_IL8: BioMAP Diversity Plus: 3C Assay for Interleukin-8 (IL8) Biomarker Activity (AID 2283020); conditions: primary human endothelial cells (HUVEC); actives raise or lower the signal
Summary of the method: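 Endothelial primary cells of human umbilical vein origin are dosed with chemical; after 24 h the IL-8 biomarker is measured by ELISA, and concentration–response is fitted in both directions versus DMSO.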

[6] = read-out: Monokine induced gamma interferon (MIG), CXCL9 (gene 4283); experiment: BSK_3C_MIG: BioMAP Diversity Plus: 3C Assay for Monokine induced gamma interferon (MIG) Biomarker Activity (AID 2283021); conditions: primary human endothelial cells (HUVEC); actives raise or lower the signal;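 on AC50: MIG protein level measured by immunoassay in the treated endothelial cultures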
Summary of the method: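 Endothelial primary cells (human umbilical vein) are dosed with test chemical in the 3C system. MIG levels are measured by ELISA at 24 h and fitted in both directions relative to DMSO.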

[7] = BSK_3C_SRB: Viability Assessment in the BioMAP Diversity Plus: 3C Assay (AID 2283023); conditions: primary human endothelial cells (HUVEC);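 further: fitted both ways against DMSO so a hit may be signal rise or drop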
Summary of the method: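 Overt cytotoxicity is gauged in parallel confluent HUVEC cultures by SRB total-protein staining at the time of biomarker measurement, 24 h after dosing. Gain or loss of signal is fitted versus DMSO.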

[8] = read-out: Matrix Metallopeptidase 1 (MMP1), MMP1 (gene 4312); experiment: BSK_BE3C_MMP1: BioMAP Diversity Plus: BE3C Assay for Matrix Metallopeptidase 1 (MMP1) Biomarker Activity (AID 2283024); conditions: primary human bronchial epithelial cells; actives raise or lower the signal
Summary of the method: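 MMP1 signal, measured by ELISA after a 24 h chemical exposure of human primary bronchial epithelial cells, is analysed with bidirectional fitting using DMSO as negative control.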

[9] = BSK_3C_Vis: BioMAP Diversity Plus: 3C Assay for Morphology Visualization (AID 2283025); conditions: primary human endothelial cells (HUVEC);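 further: fitted both ways so gain or loss versus DMSO counts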
Summary of the method: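 Morphology read by light microscopy serves as a background control for the multiplexed 3C assay in human umbilical vein endothelial cells, taken 24 h after dosing, with DMSO as the negative control and bidirectional curve fitting.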

[10] = read-out: Pselectin, SELP (gene 6403); experiment: BSK_4H_Pselectin: BioMAP Diversity Plus: 4H Assay for Pselectin Biomarker Activity (AID 2283026); conditions: primary human endothelial cells (HUVEC); actives raise or lower the signal
Summary of the method: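 Endothelial primary cells (human umbilical vein) are dosed, incubated 24 h, and assayed for surface P-selectin by ELISA; responses in either direction are fitted relative to the DMSO negative control.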

[11] = read-out: Thrombomodulin, THBD (gene 7056); experiment: BSK_3C_Thrombomodulin: BioMAP Diversity Plus: 3C Assay for Thrombomodulin Biomarker Activity (AID 2283029); conditions: primary human endothelial cells (HUVEC); actives raise or lower the signal
Summary of the method: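 Endothelial cells from umbilical vein are dosed with test chemical and incubated 24 h. Thrombomodulin is then quantified by ELISA, with DMSO serving as negative control and activity baseline.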

[12] = read-out: Urokinase-type plasminogen activator receptor (uPAR), PLAUR (gene 5329); experiment: BSK_4H_uPAR: BioMAP Diversity Plus: 4H Assay for Urokinase-type plasminogen activator receptor (uPAR) Biomarker Activity (AID 2283030); conditions: primary human endothelial cells (HUVEC); actives raise or lower the signal
Summary of the method: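 Endpoint derived via bidirectional curve fitting against DMSO baseline; readout was ELISA detection of uPAR on umbilical vein endothelial cells at 24 h post-treatment, with SRB-stained parallel cultures assessing cytotoxicity.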

[13] = read-out: Interleukin-1 alpha (IL1a), IL1A (gene 3552); experiment: BSK_BE3C_IL1a: BioMAP Diversity Plus: BE3C Assay for Interleukin-1 alpha (IL1a) Biomarker Activity (AID 2283016); conditions: primary human bronchial epithelial cells; actives raise or lower the signal
Summary of the method: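 Signal from IL-1a ELISA, taken 24 h after chemical dosing of human bronchial epithelial cells, is compared with DMSO as baseline using bidirectional curve fitting.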

[14] = target: human Vitamin D Receptor (VDR), VDR (gene 7421) (UniProt P11473); experiment: ATG_VDR_TRANS: Attagene TRANS-FACTORIAL HepG2 Assay for human Vitamin D Receptor (VDR) (AID 2283022; active means hit-call score of the fitted dose curve at least 0.9, where 1 is the maximum)
Chain of human Vitamin D Receptor (VDR), VDR (gene 7421) (P11473 whole entry, looked up): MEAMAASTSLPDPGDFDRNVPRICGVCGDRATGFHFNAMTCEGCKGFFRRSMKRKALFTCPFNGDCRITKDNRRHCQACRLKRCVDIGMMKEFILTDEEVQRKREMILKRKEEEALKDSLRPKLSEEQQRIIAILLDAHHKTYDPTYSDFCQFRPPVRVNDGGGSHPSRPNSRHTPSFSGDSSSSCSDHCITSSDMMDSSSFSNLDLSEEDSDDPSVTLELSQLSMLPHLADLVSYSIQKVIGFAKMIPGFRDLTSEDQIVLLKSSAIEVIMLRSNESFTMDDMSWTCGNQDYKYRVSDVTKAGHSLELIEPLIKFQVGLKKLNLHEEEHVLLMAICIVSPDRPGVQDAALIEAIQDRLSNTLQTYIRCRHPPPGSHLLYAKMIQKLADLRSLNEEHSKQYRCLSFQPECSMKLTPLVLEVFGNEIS
Summary of the method: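 Multiplexed TRANS reporter in HepG2; 24 h treatment; reporter mRNA by RT-PCR plus capillary electrophoresis; upregulation scored relative to DMSO.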

[15] = read-out: Human Leukocyte Antigen - DR isotype (HLADR), HLA-DRA (gene 3122); experiment: BSK_3C_HLADR: BioMAP Diversity Plus: 3C Assay for Human Leukocyte Antigen - DR isotype (HLADR) Biomarker Activity (AID 2283019); conditions: primary human endothelial cells (HUVEC); actives raise or lower the signal
Summary of the method: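 Compound added to primary HUVEC cultures, 24 h incubation, then HLA-DR determined by ELISA; endpoint derived by bidirectional fitting relative to DMSO negative control.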

[16] = BSK_BE3C_SRB: Viability Assessment in the BioMAP Diversity Plus: BE3C Assay (AID 2283028); conditions: primary human bronchial epithelial cells
Summary of the method: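 SRB total-protein staining (0.1%, after TCA fixation) of chemically dosed human bronchial epithelial primary cells at 24 h; DMSO serves as the negative control for bidirectional curve fitting.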

[17] = target: human Thyroid Receptor alpha (THRa1), THRA (gene 7067) (UniProt P10827); experiment: ATG_THRa1_TRANS: Attagene TRANS-FACTORIAL HepG2 Assay for human Thyroid Receptor alpha (THRa1) (AID 2283014; active means hit-call score of the fitted dose curve at least 0.9, where 1 is the maximum)
Chain of human Thyroid Receptor alpha (THRa1), THRA (gene 7067) (P10827 whole entry, looked up, the tested form may be a part): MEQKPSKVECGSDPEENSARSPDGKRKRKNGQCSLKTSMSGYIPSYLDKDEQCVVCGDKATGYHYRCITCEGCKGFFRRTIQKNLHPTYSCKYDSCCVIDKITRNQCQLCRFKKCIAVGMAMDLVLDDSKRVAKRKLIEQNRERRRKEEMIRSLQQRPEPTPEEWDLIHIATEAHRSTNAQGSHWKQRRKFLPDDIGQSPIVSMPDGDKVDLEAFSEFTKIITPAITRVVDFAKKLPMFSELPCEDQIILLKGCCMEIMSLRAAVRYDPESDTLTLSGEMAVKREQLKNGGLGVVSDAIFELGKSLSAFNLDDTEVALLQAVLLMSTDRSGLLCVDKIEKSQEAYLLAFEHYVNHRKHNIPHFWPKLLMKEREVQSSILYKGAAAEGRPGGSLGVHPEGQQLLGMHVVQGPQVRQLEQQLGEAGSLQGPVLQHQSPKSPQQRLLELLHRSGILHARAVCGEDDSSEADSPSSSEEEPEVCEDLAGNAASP
Summary of the method: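 Measured here is mRNA from a GAL4-UAS reporter in transfected HepG2 cells carrying a Gal4-fused receptor, 24 h post-dose. DMSO served as negative control and baseline.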

[18] = BSK_4H_SRB: Viability Assessment in the BioMAP Diversity Plus: 4H Assay (AID 2283027); conditions: primary human endothelial cells (HUVEC);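 further: cells exposed to compound for 24 h before staining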;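 on AC50: curves fitted both ways versus DMSO so AC50 may be loss or gain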
Summary of the method: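 Cytotoxicity read-out in primary human endothelial cells: after 24 h compound exposure, cells were TCA-fixed (10%), stained with 0.1% SRB and absorbance taken at 560 nm. Values fitted in both directions relative to DMSO.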

[19] = target: human Retinoid X Receptor beta (RXRb), RXRB (gene 6257) (UniProt P28702); experiment: ATG_RXRb_TRANS: Attagene TRANS-FACTORIAL HepG2 Assay for human Retinoid X Receptor beta (RXRb) (AID 2283013; active means hit-call score of the fitted dose curve at least 0.9, where 1 is the maximum)
Chain of human Retinoid X Receptor beta (RXRb), RXRB (gene 6257) (P28702 whole entry, looked up, the tested form may be a part): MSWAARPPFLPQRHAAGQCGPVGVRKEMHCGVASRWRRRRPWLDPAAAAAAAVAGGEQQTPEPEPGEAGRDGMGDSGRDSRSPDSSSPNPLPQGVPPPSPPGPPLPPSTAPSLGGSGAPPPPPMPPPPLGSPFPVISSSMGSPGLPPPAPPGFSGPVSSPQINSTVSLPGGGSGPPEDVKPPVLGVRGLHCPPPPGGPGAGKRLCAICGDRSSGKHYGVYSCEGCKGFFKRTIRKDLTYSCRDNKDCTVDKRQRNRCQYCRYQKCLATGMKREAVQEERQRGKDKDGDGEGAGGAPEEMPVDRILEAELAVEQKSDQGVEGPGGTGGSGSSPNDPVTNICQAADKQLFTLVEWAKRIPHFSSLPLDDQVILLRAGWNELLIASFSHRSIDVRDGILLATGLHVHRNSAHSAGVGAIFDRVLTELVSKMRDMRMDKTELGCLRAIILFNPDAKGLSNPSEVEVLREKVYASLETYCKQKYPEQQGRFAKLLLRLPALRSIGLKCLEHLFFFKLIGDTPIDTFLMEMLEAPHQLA
Summary of the method: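 Chimeric receptor-Gal4 activity was assessed in transiently transfected human HepG2 cells after 24 h exposure. Transcripts from GAL4-UAS reporters were quantified by fluorescent RT-PCR and capillary electrophoresis, with DMSO as negative control and baseline.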

[20] = target: Retinoic acid receptor RXR-alpha (Homo sapiens) (UniProt P19793); experiment: ATG_RXRa_TRANS: Attagene TRANS-FACTORIAL HepG2 Assay for human Retinoid X Receptor alpha (RXRa) (AID 2283012; active means hit-call score of the fitted dose curve at least 0.9, where 1 is the maximum)
Chain of Retinoic acid receptor RXR-alpha (Homo sapiens) (P19793 whole entry, looked up, the tested form may be a part): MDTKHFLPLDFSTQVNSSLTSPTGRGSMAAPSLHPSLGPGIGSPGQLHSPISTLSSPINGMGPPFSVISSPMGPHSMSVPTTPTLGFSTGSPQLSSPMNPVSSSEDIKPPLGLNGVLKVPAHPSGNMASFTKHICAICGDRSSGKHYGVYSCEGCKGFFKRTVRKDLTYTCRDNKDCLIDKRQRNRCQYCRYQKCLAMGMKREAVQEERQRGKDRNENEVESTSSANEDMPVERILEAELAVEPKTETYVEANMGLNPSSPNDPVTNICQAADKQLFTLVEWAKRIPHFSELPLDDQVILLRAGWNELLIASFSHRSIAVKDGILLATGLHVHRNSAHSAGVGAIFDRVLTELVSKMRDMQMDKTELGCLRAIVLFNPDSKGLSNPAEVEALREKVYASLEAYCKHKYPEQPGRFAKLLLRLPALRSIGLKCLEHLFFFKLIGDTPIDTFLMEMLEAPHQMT
Summary of the method: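 Measures exogenous chimeric NR-GAL4 activity in transfected HepG2 liver cells after 24 h of dosing. Induced reporter mRNA was detected by RT-PCR with capillary electrophoresis, and gain of signal was analysed against DMSO.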

Measured: AC50

Chain of E-selectin (Homo sapiens) (P16581 whole entry, looked up): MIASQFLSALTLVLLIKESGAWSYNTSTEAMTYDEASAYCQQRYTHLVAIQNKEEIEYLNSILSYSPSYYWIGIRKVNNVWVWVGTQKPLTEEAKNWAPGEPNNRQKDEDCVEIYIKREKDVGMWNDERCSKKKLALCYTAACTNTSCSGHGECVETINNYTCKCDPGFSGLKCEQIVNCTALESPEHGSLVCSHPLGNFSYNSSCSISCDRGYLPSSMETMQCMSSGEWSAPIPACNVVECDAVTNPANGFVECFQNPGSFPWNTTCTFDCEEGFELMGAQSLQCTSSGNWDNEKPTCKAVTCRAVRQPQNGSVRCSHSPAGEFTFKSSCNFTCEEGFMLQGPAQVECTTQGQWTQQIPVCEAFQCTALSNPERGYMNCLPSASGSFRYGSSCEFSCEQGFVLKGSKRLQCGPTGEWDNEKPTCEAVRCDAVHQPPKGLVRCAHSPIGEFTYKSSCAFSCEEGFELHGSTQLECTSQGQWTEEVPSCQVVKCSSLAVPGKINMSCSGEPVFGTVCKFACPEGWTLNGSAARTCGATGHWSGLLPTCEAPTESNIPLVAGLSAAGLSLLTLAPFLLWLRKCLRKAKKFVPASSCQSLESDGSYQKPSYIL

[Cl-].[Cl-].[Hg+2]
inactive: [1] | [3] | [11]
active: [2] 36.7 µM | [4] 30.7 µM | [5] 31.1 µM | [6] 30.9 µM | [7] 30.3 µM | [8] 31.4 µM | [9] 37.5 µM | [10] 33 µM | [12] 30 µM

CC(O)CCO (configuration not stated)
not listed: [15] | [16] | [17] | [18] | [19] | [20]
inactive: all other assays above

Clc1ccc(Cl)c(Cl)c1
not listed: [2] | [10] | [14] | [17] | [18] | [19] | [20]
inactive: all other assays above

Nc1cc(Cl)cc(C(=O)O)c1Cl
not listed: [2] | [13] | [14] | [18] | [19] | [20]
inactive: all other assays above

OCCCBr
not listed: [13] | [17] | [19] | [20]
inactive: all other assays above

Cc1ccc(N)cc1
not listed: [10] | [14] | [17] | [19] | [20]
inactive: all other assays above

O=C1CCCO1
active: [9] 16.3 µM
not listed: [14] | [15] | [17] | [18] | [19] | [20]
inactive: all other assays above

Nc1ccc([N+](=O)[O-])cc1
not listed: [2] | [15] | [17] | [18] | [19] | [20]
inactive: all other assays above

c1ccc(NNc2ccccc2)cc1
not listed: [10] | [14] | [17] | [18] | [19] | [20]
inactive: all other assays above

N#CC(Br)(Br)C(N)=O
active: [19] 10 µM
not listed: [2] | [10] | [14] | [16] | [17] | [20]
inactive: all other assays above

CN(C)c1ccc(C(=O)c2ccc(N(C)C)cc2)cc1
active: [3] 2.3 µM | [15] 20 µM | [5] 2.55 µM | [7] 3.55 µM | [9] 5.81 µM | [18] 1.56 µM
not listed: [17] | [19] | [20]
inactive: all other assays above

COC(=O)c1ccccc1N
not listed: [13] | [14] | [15] | [16] | [17] | [19] | [20]
inactive: all other assays above

ClC1=C(Cl)[C@]2(Cl)[C@H]3[C@H]([C@@H]4C=C[C@H]3C4)[C@@]1(Cl)C2(Cl)Cl
inactive: [1] | [20] | [13] | [9] | [11]
active: [2] 30.9 µM | [3] 32.2 µM | [4] 24.2 µM | [5] 28.8 µM | [6] 37.3 µM | [7] 26 µM | [8] 20 µM | [10] 24.1 µM | [18] 33.3 µM | [12] 32.3 µM

OCCOCCO
not listed: [2] | [13] | [14] | [15] | [16] | [17] | [18] | [20]
inactive: all other assays above

[As]#[In]
not listed: [13] | [14] | [15] | [17] | [18] | [19] | [20]
inactive: all other assays above

OCCCl
not listed: [2] | [14] | [15] | [17] | [19] | [20]
inactive: all other assays above

Oc1ccc2ccc3cccc4ccc1c2c34
inactive: [1] | [8] | [16] | [11]
active: [19] 43.3 µM | [3] 29.7 µM | [4] 14.2 µM | [5] 32.8 µM | [6] 37.6 µM | [7] 30 µM | [9] 37.5 µM | [18] 31.5 µM | [12] 30.4 µM
